Screening results deposited in PubChem BioAssay by Broad Institute.
miR-122 inh – miR-122 suppressors via Renilla sensor increase, primary screen, cell-based, Huh7 psiCHECK-miR122, Renilla luciferase, single point; AID 623901, 2012; activation, % at 12.5 µM; 340,000 compounds, 0.14% hits; 48 h;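 active = mean activation of 30% or more, with every replicate also reaching 30%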;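 also: higher luciferase signal means stronger suppression of miR-122 activity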
Of the large screens only hits and unclear results are named; the others gave an inactive call. The full list was thinned out, with hits kept by preference.

COc1ccccc1-c1cnc2c(c1)C(=O)N([C@@H](C)CO)C[C@H](C)[C@@H](CN(C)CC1CCCC1)O2	none
Cc1ccc(C(=O)N/N=C\c2ccc[nH]2)cc1[N+](=O)[O-]	miR-122 inh 69
CCC(=O)N(C)C[C@H]1Oc2ncc(C#C[C@@H](C)O)cc2C(=O)N([C@@H](C)CO)C[C@@H]1C	none
C[C@H]1CN([C@@H](C)CO)C(=O)c2cc(-c3cncnc3)cnc2O[C@@H]1CN(C)CC1CCOCC1	none
Cc1noc(C)c1NC(=O)N(C)C[C@@H]1Oc2cc(C#CCC(C)C)ccc2S(=O)(=O)N([C@@H](C)CO)C[C@@H]1C	none
COc1cccc(NC(=O)N(C)C[C@H]2Oc3cc(-c4cccc(C(=O)N(C)C)c4)ccc3S(=O)(=O)N([C@H](C)CO)C[C@H]2C)c1	none
O=S(=O)(c1ccccc1)N1C[C@H]2[C@@H](c3ccccc31)[C@@H](CO)N2Cc1ccc2c(c1)OCO2	none
CCS(=O)(=O)Nc1ccc2c(c1)C(=O)N(C)C[C@@H](OC)[C@H](C)CN(Cc1cccnc1)[C@H](C)CO2	none
COc1ccc(NC(=O)N(C)C[C@H]2Oc3ncc(C4=CCCC4)cc3C(=O)N([C@@H](C)CO)C[C@@H]2C)cc1	none
CO[C@H]1CN(C)C(=O)c2cc(NC(=O)c3nc4ccccc4s3)ccc2OC[C@@H](C)N(Cc2ccncc2)C[C@H]1C	none
CCC(=O)N(C)C[C@H]1Oc2ncc(C#CC3(O)CCCC3)cc2C(=O)N([C@@H](C)CO)C[C@H]1C	none
CCn1c(Cl)c(C=O)s/c1=N\S(=O)(=O)c1ccccc1	miR-122 inh 72
C[C@H]1CN([C@@H](C)CO)C(=O)c2cc(-c3ccncc3)cnc2O[C@H]1CN(C)C(=O)c1ccccc1F	none
C[C@@H]1CN([C@@H](C)CO)S(=O)(=O)c2ccc(-c3ccc(C#N)cc3)cc2O[C@H]1CN(C)C(=O)C1CC1	none
CCCNC(=O)N(C)C[C@H]1Oc2cc(C#CC(C)C)ccc2S(=O)(=O)N([C@H](C)CO)C[C@@H]1C	none
CCCC(=O)Nc1ccc2c(c1)C(=O)N(C)C[C@@H](OC)[C@@H](C)CN[C@@H](C)CO2	none
